Assay outcomes: PubChem BioAssay, NMMLSC
MEP2 TOR yeast = modulators of MEP2-GFP levels in yeast, primary screen, S. cerevisiae, multiplex flow cytometry, MLPCN library; AID 2016, 2009; GFP response vs DMSO, % at 10 µM; S. cerevisiae MEP2-GFP strain, 3 h; 100% = DMSO control level; 0.51% of 330,000 active;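 active = GFP response versus DMSO above a set limit, roughly screen mean plus 3 SD, cut at about 180% in these data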;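 note: median GFP fluorescence of the barcode-gated MEP2-GFP cells per well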
AGP1-GFP MLPCN = modulators of AGP1-GFP expression in yeast TOR pathway, primary screen, cell-based, multiplex flow cytometry, S. cerevisiae, MLPCN library. 0.02% of 320,000 active. 3 h; GFP as percent of DMSO wells. AID 2066, 2009. GFP response vs DMSO, % at 10 µM;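 active = GFP response relative to DMSO above a set limit, near screen average plus 3 SD, cut at about 150% in these data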;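 note: median GFP channel fluorescence of the gated AGP1 strain per well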
CIT2 TOR yeast = modulators of CIT2-GFP expression in yeast, primary screen, S. cerevisiae, GFP fusion, multiplex flow cytometry, MLPCN library; S. cerevisiae CIT2-GFP strain, 3 h; 100 means same as DMSO wells; GFP response vs DMSO, % at 10 µM; 0.065% of 320,000 active;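 active = GFP response relative to DMSO above a set limit, near the screen mean plus 3 SD, cut at about 150% in these data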;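 note: ratio of well median GFP fluorescence to mean of DMSO wells on the plate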
RPL19A TOR yeast = RPL19A-GFP expression modulators in yeast, primary screen, cell-based, S. cerevisiae, multiplex flow cytometry, MLPCN. S. cerevisiae RPL19A-GFP strain, 3 h; active compounds read low. percent response vs DMSO, % at 10 µM. 0.3% of 330,000 active. AID 2025, 2009;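 active = percent response vs DMSO below 50%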;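 note: median channel GFP fluorescence of the barcoded RPL19A-GFP strain; ratio of sample median GFP to plate DMSO average so 100% = DMSO; lower means less RPL19A-GFP as with rapamycin TOR inhibition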
LAP4 TOR yeast = modulators of LAP4-GFP expression in yeast, primary screen, S. cerevisiae, multiplex flow cytometry, MLPCN library | GFP response vs DMSO, % at 10 µM | 0.34% of 320,000 active | 3 h; median GFP as percent of DMSO wells;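 active = GFP response vs DMSO above a set limit, about the screen mean plus 3 SD, cut at about 150% in these data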
LAP4 cherry2 = LAP4-GFP expression modulators in yeast, confirmation, cell-based, second cherry pick, flow cytometry | shares compounds with LAP4 TOR yeast | S. cerevisiae LAP4-GFP strain, 3 h | GFP response vs DMSO, % at 10 µM | 20% of 590 active;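 active = GFP signal as percent of the solvent control above about 150%, meaning raised reporter expression, limit read from the data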;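 note: ratio of well median GFP fluorescence to plate DMSO mean so 100% = DMSO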
MEP2-GFP pick2 = modulators of MEP2-GFP levels in yeast, confirmation, S. cerevisiae, flow cytometry GFP, second cherry picks; shares compounds with LAP4 TOR yeast; S. cerevisiae MEP2-GFP strain, 3 h; GFP response vs DMSO, % at 10 µM; 10% of 590 active;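 active = GFP signal above 150% of the solvent control wells, that is a rise of more than half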;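 note: median channel GFP fluorescence of all gated yeast cells per well; ratio of median GFP to plate DMSO average so 100% = DMSO level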
RPL19A-GFP pick2 = RPL19A-GFP modulators in TOR pathway yeast, confirmation, cell-based, S. cerevisiae, flow cytometry, second cherry pick. shares compounds with LAP4 TOR yeast. 3% of 590 active. AID 2623, 2010. GFP response vs DMSO, % at 10 µM. S. cerevisiae RPL19A-GFP strain, 3 h; active compounds read low; 100% means same as DMSO wells;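 active = under 65% GFP response relative to DMSO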;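 note: median GFP channel fluorescence per well over the all cells gate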
CIT2 GFP CP2 = modulators of CIT2-GFP expression in yeast, confirmation, flow cytometry, second cherry pick, single plex; shares compounds with LAP4 TOR yeast; S. cerevisiae CIT2-GFP strain, 3 h; DMSO control wells read 100%; GFP response vs DMSO, % at 10 µM; 8% of 590 active; AID 2624, 2010;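 active = GFP response vs DMSO above about 150%, limit read from the data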;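 note: median green fluorescence per well over all gated yeast cells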
AGP1-GFP pick2 = AGP1-GFP expression modulators, hit retest, confirmation, cell-based, flow cytometry, S. cerevisiae, cherry pick set 2. shares compounds with LAP4 TOR yeast. S. cerevisiae AGP1-GFP strain, 3 h. percent response vs DMSO, % at 10 µM. 590 tested, under 10 active;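 active = over 150 percent of DMSO response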;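 note: median GFP channel fluorescence over all cells without mother daughter split; sample median GFP divided by mean DMSO control so 100% equals DMSO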
s288c autofluor = compound autofluorescence in yeast s288c, dose response, artefact control for yeast TOR pathway GFP screen, s288c strain; AID 2757, 2010; shares compounds with LAP4 TOR yeast; fluorescence change (kMESF span) at 33 µM; S. cerevisiae s288c, 520 nm autofluorescence, flow cytometry, 3 h; active compounds read high; zero means same as solvent-only cells; 610 tested, under 10 active;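 active = fluorescence span over the dose series, or activity score, above about 33, limit read from the data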
An asterisk follows results filed as active; · = no result given. Hits are enriched below; roughly 0.93% of the tested compounds scored in any of these assays.

SMILES	MEP2 TOR yeast	AGP1-GFP MLPCN	CIT2 TOR yeast	RPL19A TOR yeast	LAP4 TOR yeast	LAP4 cherry2	MEP2-GFP pick2	RPL19A-GFP pick2	CIT2 GFP CP2	AGP1-GFP pick2	s288c autofluor
O=C(Nc1ccc(OC(=O)c2cccnc2)cc1)c1cccnc1	103	96	93	98	103	·	·	·	·	·	·
COc1ccc(/C=C/C(=O)c2cc(Br)ccc2O)cc1OC	112	88	107	93	128	·	·	·	·	·	·
O=C(O)c1cccc(-n2cccc2/C=C/[N+](=O)[O-])c1	94	103	92	94	163*	110	100	104	117	103	·
Clc1ccccn1	94	92	83	96	100	·	·	·	·	·	·
O=C(Nc1ccc(Cl)cc1Cl)c1cccc(N2C(=O)C=CC2=O)c1	102	90	87	64	184*	·	·	·	·	·	1.5
Oc1cc(-c2ccc(N3CCCCC3)nc2)cc2cccnc12	115	87	97	92	164*	117	119	103	99	98	0.5
O=C(Nc1ccc(Cl)cc1C(F)(F)F)c1ccc(Cl)cc1	90	88	86	94	91	·	·	·	·	·	·
Cc1ccccc1C(=O)NNC(=S)NC(=O)COc1ccccc1	102	92	90	106	146	·	·	·	·	·	·
C=CCOc1ccc(/C=C/C(=O)OCC(=O)N2CCC(c3ccccc3)=N2)cc1	174	122	171*	116	170*	98	102	98	98	98	·
CCOC(=O)c1ccc(N=Cc2nc(-c3ccccc3)oc2OC(C)=O)cc1	91	85	85	92	208*	·	·	·	·	·	0.51
C#CCOCCOCCOCCNc1nc(N2CCN(C(=O)CCCCCCCCCCNC(=O)Cn3cc(CCCCCN)nn3)CC2)nc(N2CCN(C(=O)CCCCCCCCCCNC(=O)[C@@H](CCC(=O)O)n3cc(CCCCCN)nn3)CC2)n1	90	84	88	93	145	·	·	·	·	·	·
CCN1CCN(C(CNS(=O)(=O)c2ccccc2)c2cccnc2)CC1 (stereo not given)	118	99	108	104	101	·	·	·	·	·	·
CC1=CC(c2ccccc2)n2nc(N3C(=O)CCC3=O)nc2N1 (stereo not given)	110	110	104	98	99	·	·	·	·	·	·
COc1ccc2c(c1)S/C(=C\C(=O)c1ccncc1)N2C	103	56	68	56	106	97	114	62*	100	67	0.81
COC(=O)CN(c1ccc(OC)cc1)S(=O)(=O)c1ccc(OC)c(OC)c1	103	100	104	99	103	·	·	·	·	·	·
O=C(/C=C/c1ccccn1)c1cc(Br)ccc1O	80	67	57	69	212*	·	·	·	·	·	1.1
COc1ccc(C(c2c(C)[nH]n(C(N)=S)c2=O)C(C#N)C#N)cc1 (stereo not given)	98	76	77	98	335*	·	·	·	·	·	0.41
CCOC(=O)CS(=O)(=O)c1nc(-c2ccc(F)cc2)cc(C(F)(F)F)n1	104	88	81	94	172*	·	·	·	·	·	0.51
N#C/C(=C\c1ccccn1)c1nc2ccccc2s1	752*	166*	·	166	634*	·	·	·	·	·	33*
C#CCOCCOCCOCCNc1nc(N2CCN(C(=O)CCCCCCCCCCNC(=O)[C@@H](CCC(=O)O)n3cc(CCCCCN)nn3)CC2)nc(N2CCN(C(=O)CCCCCCCCCCNC(=O)[C@H](CO)n3cc(CCCCCN)nn3)CC2)n1	95	88	88	93	138	·	·	·	·	·	·
O=C(Cn1ncn2nc(-c3ccccc3)cc2c1=O)NCc1ccccn1	103	78	102	94	96	·	·	·	·	·	·
CCN1C(=O)[C@@H]2C(C(=O)c3cnccn3)=NN[C@@H]2C1=O	104	98	102	102	99	·	·	·	·	·	·
COc1ccc(N=Cc2nc(-c3ccccc3)oc2OC(=O)c2ccccc2)cc1	99	88	100	106	74	·	·	·	·	·	-0.31
O=C(CN1C(=O)NC2(CCOc3ccccc32)C1=O)NCCc1ccccc1 (stereo not given)	94	98	93	95	100	·	·	·	·	·	·
O=[N+]([O-])c1cc(/C=N\Nc2ccccn2)ccc1Cl	103	98	96	106	80	·	·	·	·	·	·
SMILES	MEP2 TOR yeast	AGP1-GFP MLPCN	CIT2 TOR yeast	RPL19A TOR yeast	LAP4 TOR yeast	LAP4 cherry2	MEP2-GFP pick2	RPL19A-GFP pick2	CIT2 GFP CP2	AGP1-GFP pick2	s288c autofluor
C=CCOc1ccc(/C=C/C(=O)OCC(=O)N(C)CC(=O)Nc2ccc(F)cc2)cc1	97	107	94	98	107	·	·	·	·	·	·
CCN(CC(=O)Nc1ccc(Cl)c(C(F)(F)F)c1)CC(=O)NC1CCS(=O)(=O)C1 (stereo not given)	148	79	99	60	95	99	103	103	98	98	·
COc1ccc2c(c1)c1nnc(SC)nc1n2C	101	60	73	54	103	102	106	53*	98	55	0.7
CN(C(=O)COC(=O)COc1ccc(Cl)cc1Cl)c1c(N)n(Cc2ccccc2)c(=O)[nH]c1=O	100	102	103	97	99	·	·	·	·	·	·
O=S(=O)(c1ccccc1)c1cnc(-c2ccccc2)nc1N1CCCCC1	96	99	89	95	119	·	·	·	·	·	·
COC1=C(N)C(=O)c2nc(-c3nc(C(=O)O)c(C)c(-c4ccc(OC)c(OC)c4O)c3N)ccc2C1=O	132	67	71	60	218*	309*	252*	95	349*	98	·
N#Cc1nccnc1S(=O)(=O)c1cccs1	77	86	67	67	251*	·	·	·	·	·	0.61
CSC[C@@H]1NC(=S)N(c2ccc(C)cc2)C1=O	94	97	91	103	111	·	·	·	·	·	·
Oc1ccc(-c2c(-c3ccsc3)sc3ccccc23)cc1	88	80	84	91	153*	114	105	89	97	89	·
